Assay results published in PubChem BioAssay.

Experiments:
[1] = test system: Botulinum neurotoxin type F light chain protease (Clostridium botulinum); assay: Clostridium botulinum type F light chain protease inhibitors, microsphere substrate cleavage, validation (AID 588459); conditions: multiplex microsphere protease substrate cleavage assay, flow cytometry; at 10 µM; stronger effect = higher value
[2] = target: Botulinum neurotoxin type A (Clostridium botulinum) (UniProt P0DPI0); assay: BoNT/A light chain protease inhibitors, biochemical, multiplex microsphere flow cytometry, validation set (AID 588460); conditions: at 10 µM, stronger effect = higher value
Chain of Botulinum neurotoxin type A (Clostridium botulinum) (P0DPI0 whole entry, looked up): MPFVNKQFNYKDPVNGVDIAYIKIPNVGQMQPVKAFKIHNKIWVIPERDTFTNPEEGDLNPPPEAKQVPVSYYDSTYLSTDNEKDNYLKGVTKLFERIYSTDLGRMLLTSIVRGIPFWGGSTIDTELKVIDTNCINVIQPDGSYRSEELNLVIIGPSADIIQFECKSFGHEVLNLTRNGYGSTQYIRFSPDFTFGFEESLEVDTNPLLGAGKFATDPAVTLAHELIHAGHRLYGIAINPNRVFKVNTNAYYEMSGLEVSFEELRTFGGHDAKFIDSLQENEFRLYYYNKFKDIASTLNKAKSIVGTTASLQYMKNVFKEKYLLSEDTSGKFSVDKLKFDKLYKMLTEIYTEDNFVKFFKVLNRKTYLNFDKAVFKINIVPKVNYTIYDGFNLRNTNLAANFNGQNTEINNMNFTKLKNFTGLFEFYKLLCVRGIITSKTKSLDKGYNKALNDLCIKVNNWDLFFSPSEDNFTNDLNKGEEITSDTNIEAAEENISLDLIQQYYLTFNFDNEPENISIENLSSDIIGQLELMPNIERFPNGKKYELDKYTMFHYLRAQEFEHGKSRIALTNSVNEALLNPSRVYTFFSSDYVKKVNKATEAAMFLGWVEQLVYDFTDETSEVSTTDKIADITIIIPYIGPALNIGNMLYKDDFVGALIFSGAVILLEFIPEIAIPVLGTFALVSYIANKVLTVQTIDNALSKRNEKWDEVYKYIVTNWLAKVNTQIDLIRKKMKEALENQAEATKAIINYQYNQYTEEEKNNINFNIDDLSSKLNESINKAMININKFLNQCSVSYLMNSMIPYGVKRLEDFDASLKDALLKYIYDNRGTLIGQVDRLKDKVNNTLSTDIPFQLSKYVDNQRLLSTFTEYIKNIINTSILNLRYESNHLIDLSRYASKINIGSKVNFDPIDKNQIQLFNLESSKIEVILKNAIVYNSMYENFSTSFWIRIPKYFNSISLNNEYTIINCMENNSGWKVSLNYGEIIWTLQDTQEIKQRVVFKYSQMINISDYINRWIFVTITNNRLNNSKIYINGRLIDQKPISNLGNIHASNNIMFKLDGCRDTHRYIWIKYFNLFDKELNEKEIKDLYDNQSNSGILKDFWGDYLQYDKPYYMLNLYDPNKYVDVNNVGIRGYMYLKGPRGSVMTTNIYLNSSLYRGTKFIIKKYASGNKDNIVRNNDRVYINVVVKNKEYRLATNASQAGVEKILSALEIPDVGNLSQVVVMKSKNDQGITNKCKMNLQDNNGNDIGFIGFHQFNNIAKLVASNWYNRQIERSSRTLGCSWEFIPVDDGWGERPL

[3] = target: Lethal factor (Bacillus anthracis) (UniProt P15917); assay: Bacillus anthracis lethal factor inhibition, microsphere flow cytometry protease assay, validation at 10 µM (AID 588461); conditions: multiplex microsphere protease cleavage assay, stronger effect = higher value
Chain of Lethal factor (Bacillus anthracis) (P15917 whole entry, looked up): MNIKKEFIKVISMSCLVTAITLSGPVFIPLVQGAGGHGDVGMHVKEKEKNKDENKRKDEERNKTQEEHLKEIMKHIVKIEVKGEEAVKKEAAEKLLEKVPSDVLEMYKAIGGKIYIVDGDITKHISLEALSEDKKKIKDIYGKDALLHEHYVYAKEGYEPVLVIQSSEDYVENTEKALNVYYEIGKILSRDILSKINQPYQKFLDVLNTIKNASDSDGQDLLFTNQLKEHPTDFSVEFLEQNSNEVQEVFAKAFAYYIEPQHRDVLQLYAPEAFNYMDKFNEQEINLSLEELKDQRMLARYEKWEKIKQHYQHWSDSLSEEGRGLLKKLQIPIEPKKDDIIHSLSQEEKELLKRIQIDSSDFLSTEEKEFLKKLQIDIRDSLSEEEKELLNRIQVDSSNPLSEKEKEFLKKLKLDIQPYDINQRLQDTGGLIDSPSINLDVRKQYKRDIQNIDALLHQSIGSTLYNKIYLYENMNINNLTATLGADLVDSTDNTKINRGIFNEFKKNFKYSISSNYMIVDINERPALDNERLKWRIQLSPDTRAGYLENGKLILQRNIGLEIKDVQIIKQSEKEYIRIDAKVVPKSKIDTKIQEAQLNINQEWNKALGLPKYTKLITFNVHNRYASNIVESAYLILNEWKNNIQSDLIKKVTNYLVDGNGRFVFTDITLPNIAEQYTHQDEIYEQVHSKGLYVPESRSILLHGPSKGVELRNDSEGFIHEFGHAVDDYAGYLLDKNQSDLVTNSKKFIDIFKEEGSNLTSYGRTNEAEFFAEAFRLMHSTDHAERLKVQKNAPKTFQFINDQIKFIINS

Measured: inhibition

CCSC(SCC)[C@H](O)[C@@H](O)[C@H](O)[C@H](O)CO
inactive: [1] 3.3% | [2] -0.7% | [3] -1.5%

CC(COc1ccccc1)NC(C)C(O)c1ccc(O)cc1 (configuration not stated)
inactive: [1] -1.7% | [2] 0.2% | [3] 0.2%

Cc1cccc(N2CCN(C(=S)c3ccccc3)CC2)c1
inactive: [1] 3.3% | [2] -1.9% | [3] -2.9%

CC1(C)O[C@@H]2C[C@H]3[C@@H]4C[C@H](F)C5=CC(=O)C=C[C@]5(C)[C@@]4(F)[C@@H](O)C[C@]3(C)[C@]2(C(=O)CO)O1
inactive: [1] -0.5% | [2] 0.1% | [3] -6.8%

O=C(O)C1CSC(c2ccco2)N1 (configuration not stated)
inactive: [1] -2.3% | [2] -2.5% | [3] -0.8%

COc1cccc2c(=O)c3ccccc3oc12
inactive: [1] 12.6% | [2] 3.9% | [3] -4.2%

Cc1ccc2c(c1)c(C)cc(=O)n2CCC(=O)O
inactive: [1] 0.8% | [2] -0.2% | [3] 1.1%

CN(C)c1ccc(C(CN)c2c[nH]c3ccccc23)cc1 (configuration not stated)
inactive: [1] -5.8% | [2] -1.5% | [3] -3.4%

CO[C@H]1C=CO[C@@]2(C)Oc3c(C)c(O)c4c(O)c(c(C=NN5CCN(C)CC5)c(O)c4c3C2=O)NC(=O)C(C)=CC=C[C@H](C)[C@H](O)[C@@H](C)[C@@H](O)[C@@H](C)[C@H](OC(C)=O)[C@@H]1C
inactive: [1] -7.2% | [2] 0.5% | [3] -7.3%
